Measurements published in PubChem BioAssay AID1347075 (National Center for Advancing Translational Sciences (NCATS), 2019).
Screen size: about 400,000 compounds; about 5,500 (1.4%) were called active. About 9% were inconclusive and are not listed. Shown is part of a subset that was picked to be rich in actives. Unmarked numbers belong to inactive results. Calls follow the shape of the dose curve; as a rule, active = well fitted cell-killing curve with a large enough effect; inconclusive = small, poorly fitted or top-dose-only effect, or effect the other way; inactive = flat fitted curve, though single readings scatter.

Test: qHTS assay for MDR1-selective chemotherapeutics: Primary screen using the parental adenocarcinoma cell KB-3-1; also: nearly all actives have a fitted effect of over 60% in size
Conditions: KB-3-1 viability, CellTiter-Glo ATP luminescence, 72 h; series mostly up to 46.1 µM; activity change, negative = cytotoxic: at the top concentration
Summary of the method: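 Cytotoxicity in the drug-sensitive parental line KB-3-1 was scored as loss of CellTiter-Glo luminescence following 72 h incubation with compound. Values come from curve fitting of normalized concentration-response data.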
% is scaled to controls: 0 for no effect and ±100 for the full control effect; potency is read from the fitted curve at half-maximal effect.

Row | Structure (SMILES) | activity change, negative = cytotoxic | Potency
1 | O=C(NCCC1CCCCN1S(=O)(=O)c1ccc(F)cc1)C(=O)NC1CC1 (configuration not stated) | 9.7% | 
2 | CSc1cccc(NC(=O)CSc2ccccc2)c1 | -0.187% | 
3 | Cc1cccc(-c2nnc(SCC(=O)N3CCCc4ccccc43)o2)c1 | 0.542% | 
4 | CCOC(=O)C1=C(CN2CCc3ccccc32)NC(=O)NC1c1ccc(Cl)cc1 (configuration not stated) | -23.1% | 
5 | Cc1nn(Cc2ccc(Cl)cc2)c(Cl)c1/C=N/NC(=O)CNc1ccccc1F | -11.9% | 
6 | Nc1ncnc2nnsc12 | 44% | 
7 | CCOC(=O)c1ccc(NC(=O)CCS(=O)(=O)c2ccc3c(c2)oc(=O)n3C)cc1 | 22.5% | 
8 | CCOc1ccc(-c2cc3c(=O)n(CC(=O)NCc4ccc(OC)cc4)ccn3n2)cc1 | 0.871% | 
9 | COc1cc(C(=O)N2CCN(C(=O)COc3cccc(C)c3)CC2)cc(OC)c1OC | -6.07% | 
10 | COc1ccc(NS(=O)(=O)c2ccc(NC(C)=O)cc2)cc1OC |  | 14.6 µM (active)
11 | CCc1ccc(CCC(=O)Nc2ccc(S(N)(=O)=O)cc2)o1 | 11% | 
12 | COc1ccc(Cn2c(=O)sc3ccccc32)cc1OC |  | 14.6 µM (active)
13 | CCn1cc2nc(SCc3cccc(F)c3)n(CCc3ccccc3)c(=O)c2n1 | -0.543% | 
14 | ClC/C=C/C[n+]1ccccc1Cl | 0% | 
15 | O=C(Cc1cccs1)N1CCCC(c2nc(-c3ccc(S(=O)(=O)N4CCCC4)cc3)no2)C1 (configuration not stated) | -17.4% | 
16 | COC(=O)c1c(C)oc(C)c1S(=O)(=O)Nc1ccc(C(C)C)cc1 |  | 3.26 µM (active)
17 | COc1ccc(-c2cc(C(=O)Nc3sc4c(c3C(N)=O)CCCC4)no2)cc1 | 15.2% | 
18 | CCN(CC)c1ccc(NC(=O)CN2CCN(CC(=O)Nc3ccc(Cl)cc3)CC2)cc1 | -6.2% | 
19 | CCOc1ccccc1CNC(=O)C1CCCN(S(=O)(=O)c2ccc3c(ccn3C)c2)C1 (configuration not stated) | -11.1% | 
20 | CCN(CC)S(=O)(=O)c1ccc2c(c1)c(=O)c(C(=O)N1CCN(c3cccc(Cl)c3)CC1)cn2C | 5.98% | 
21 | COc1ccc(Nc2cc(=O)oc3ccccc23)cc1 |  | 4.11 µM (active)
22 | COc1ccc(NC(=O)Cn2c(=O)n(Cc3ccc(C(=O)NCc4ccccc4Cl)cc3)c(=O)c3ccccc32)cc1 | 4.15% | 
23 | CCOC(=O)C1=CC[C@@H](c2ccccc2)N(S(=O)(=O)c2ccc(C)cc2)[C@H]1c1cccc(OC)c1 | -0.13% | 
24 | Cc1ccc(C)c(N2CCN(C(=O)Cn3ncc4c(=O)oc5ccc(C)cc5c43)CC2)c1 | 6.18% | 
25 | N#Cc1nc(NCc2ccc(Cl)c(Cl)c2)c2ncn(CCCO)c2n1 | 0% | 

Row | Structure (SMILES) | activity change, negative = cytotoxic | Potency
26 | CCc1ccc(NC(=O)CN2C(=O)COc3ccc(S(=O)(=O)N4CCCC4)cc32)cc1 | 12.8% | 
27 | C/C(=N/NC(=O)CC(=O)N/N=C(\C)c1ccc([N+](=O)[O-])cc1)c1ccc([N+](=O)[O-])cc1 | -50.6% | 
28 | Cc1oc2ccc(O)c(CN3CCOCC3)c2c1C(=O)Nc1cccc(Cl)c1C | 6.77% | 
29 | COc1ccccc1C(=O)NCCn1cc(SCc2ccccc2Cl)c2ccccc21 | -13.7% | 
30 | Cc1ccc(Cc2cnc(NC(=O)/C(C#N)=C/c3ccc(-c4cccc([N+](=O)[O-])c4)o3)s2)cc1 |  | 14.6 µM (active)
31 | COc1ccc2sc(-c3ccc(S(C)(=O)=O)cc3)c(C#Cc3cncn3C)c2c1 | -2.75% | 
32 | CCOC(=O)c1c(-c2ccc(OC)cc2)oc2ccc(OCc3ccc(C(=O)OC)cc3)cc12 | -3.43% | 
33 | COC(=O)c1sccc1S(=O)(=O)N(CC(=O)Nc1ccc(C)c(F)c1)c1ccc(C)c(C)c1 | -20% | 
34 | CSc1nc(N(C)NC(=O)c2cccc(C)c2)c2ccccc2n1 |  | 0.184 µM (active)
35 | CCc1cc2c(N3CCN(c4nnc(CC)s4)CC3)ncnc2s1 |  | 9.2 µM (active)
36 | Nc1nnc2c(C(F)(F)F)nc3ccccc3n12 | -3.46% | 
37 | CN(C)C1=C2C=CC=CC2/C(=C2/C=Cc3ccccc32)C=C1 (configuration not stated) | -5.52% | 
38 | CC(C)(C)OC(=O)NCCCCCNC(=O)c1nc[nH]c1C(=O)NCc1ccccc1 | 0.352% | 
39 | COC(=O)c1ccccc1NC(=O)c1cc(-c2ccccc2O)no1 | 6% | 
40 | O=C1/C(=C\c2ccc([N+](=O)[O-])cc2)CS(=O)(=O)C/C1=C/c1ccc([N+](=O)[O-])cc1 |  | 1.46 µM (active)
41 | Cc1ccccc1OCCSc1nc2ccc(NC(=O)c3ccco3)cc2s1 | -13.2% | 
42 | COc1ccc(Cl)cc1NC(=O)CSc1nc2ccccc2c2nc(-c3ccccc3)nn12 | 3.72% | 
43 | CCN1/C(=C\c2ccc3ccccc3[n+]2CC)Sc2cc(C)ccc21 |  | 4.61 µM (active)
44 | O=C(CSc1cn(CC(=O)N2CCOCC2)c2ccccc12)Nc1ccccc1 | 6.27% | 
45 | NNC(=O)C1CCCn2c1nc1sc3c(c1c2=O)CCCC3 (configuration not stated) | 0.859% | 
46 | COc1ccc(-c2cc(NC=O)c3ncc(-c4cccc(C(=O)N(C)C)c4)n3c2)c(OC)c1 | -0.891% | 
47 | CCOC(=O)c1cc(-c2sc(NC(=O)c3ccccc3)nc2C)n(Cc2ccccc2)n1 |  | 23.1 µM (active)
48 | Cc1c(/C=N\NC(=O)c2cc3ccccc3o2)c2ccccc2n1C |  | 8.2 µM (active)
49 | CCC1CCCCN1Cc1c(O)ccc2c(=O)c(Oc3ccccc3Cl)c(C(F)(F)F)oc12 (configuration not stated) | 1.37% | 
50 | CCN(C(=O)c1ccc(Br)cc1)c1ccccc1 | -3.05% | 

Row | Structure (SMILES) | activity change, negative = cytotoxic | Potency
51 | O=C(Nc1ccc2nc(SCCOc3ccccc3)sc2c1)c1ccco1 | 4.12% | 
52 | Cc1cc(NC(=O)COc2ccccc2C#N)no1 | 4.1% | 
53 | COc1cccc(CNC(=O)c2nnn(CC(=O)Nc3cc(Cl)ccc3C)c2N)c1 | -2.56% | 
54 | CN(Cc1ccccc1)S(=O)(=O)c1ccc(F)c(C(=O)Nc2cccc(Cl)c2Cl)c1 | 6.97% | 
55 | CCOC(=O)c1nnn(CC(=O)NC(=O)Nc2ccccc2F)c1C(=O)OCC | 18.1% | 
56 | CCC1CCCCN1S(=O)(=O)c1ccc(NC(=O)c2cc(=O)c3ccccc3o2)cc1 (configuration not stated) | 1.72% | 
57 | COc1ccccc1CCNC(=O)C(=O)NCCC1CCCCN1S(=O)(=O)c1cccs1 (configuration not stated) | -17.7% | 
58 | O=C(NCCNc1ccc([N+](=O)[O-])cc1Cl)c1ccccc1F | -1.36% | 
59 | COC(=O)c1c(C)oc(C)c1S(=O)(=O)NCc1ccc(Cl)cc1 | -8.99% | 
60 | CCOC(=O)c1cc2c(=O)n3ccccc3nc2n(Cc2ccco2)c1=NC(=O)c1ccc(F)cc1 | 13.8% | 
61 | CC(C)c1ccc(NC(=O)c2cc(S(=O)(=O)N3CCc4ccccc4C3)ccc2F)cc1 | 8.41% | 
62 | CC(=O)Nc1ccc(NC(=O)CSc2nnc3c4cc(Br)ccc4n(C)c3n2)cc1 | -6.4% | 
63 | COc1ccccc1NC(=O)c1cc(N2C(=O)C3C4CCC(C4)C3C2=O)ccc1Cl (configuration not stated) | 26.6% | 
64 | Cc1cccc(-c2ncc(CN3CCC(CO)(CCCc4ccccc4)CC3)cn2)c1 | -25.5% | 
65 | CCc1ccc(NC(=O)c2cc3c(=O)n(Cc4cccnc4)ccc3nc2C)cc1 | 4.71% | 
66 | COc1ccc(Nc2cc(=O)n(-c3ccccc3)c3c2c(=O)n(C)c(=O)n3C)cc1 | 43% | 
67 | Cc1ccc(O)c(/C=N/NC(=O)COc2ccc3c(C)cc(=O)oc3c2)c1 |  | 18.4 µM (active)
68 | Cn1cc(S(=O)(=O)N2CCCCCC2)cc1C(=O)N1CCN(c2ccc(F)cc2)CC1 | -0.904% | 
69 | CC(C)c1nnc(NC(=O)COC(=O)/C=C/c2ccc([N+](=O)[O-])cc2)s1 | -2.43% | 
70 | CCOC(=O)C1CCCN(C(=O)c2ccc(-n3ccc4ccccc43)s2)C1 (configuration not stated) | 4.41% | 
71 | CC(C)(C)NCc1cc(Br)ccc1OC1CCCC1 |  | inactive
72 | CCOC(=O)C(Cc1ccccc1)NC(=O)CCc1c(C)nc2c(c(C)nn2-c2ccc(C)c(C)c2)c1C (configuration not stated) | 6.17% | 
73 | O=c1c2cc(Br)ccc2nc(-c2cccc(Cl)c2)n1O |  | 9.2 µM (active)
74 | O=[N+]([O-])c1ccc(NS(=O)(=O)c2ccccc2)c(Cl)c1 |  | 16.4 µM (active)
75 | Cc1cccc2c1-c1sc(C(=O)Nc3ccc(F)cc3F)cc1CO2 | -20.5% | 

Row | Structure (SMILES) | activity change, negative = cytotoxic | Potency
76 | O=C(NCc1ccccc1)C1CCN(S(=O)(=O)c2ccc3[nH]c(=O)ccc3c2)CC1 | 0.516% | 
77 | COc1ccc(-c2nc3c(s2)CCc2onc(-c4ccc(OC)cc4)c2-3)cc1 |  | 20.6 µM (active)
78 | N#CCSc1nc(-c2ccccc2)nc2ccc(F)cc12 | -4.14% | 
79 | COc1ccccc1NC(=O)c1cc(Cl)nnc1Cl |  | 23.1 µM (active)
80 | Cc1ccc(CNC(=O)c2cc(-c3ccccc3C)n(CC3CC(c4cccc([N+](=O)[O-])c4)=NO3)n2)cc1 (configuration not stated) | 6.56% | 
81 | CCOc1n[nH]c(-c2ccccc2)n1 | 47.7% | 
82 | Cc1nn(-c2ccccc2)c(Cl)c1/C=N/NC(=O)c1nn(C)cc1[N+](=O)[O-] |  | 18.4 µM (active)
83 | Cc1ccc(CSc2oc(-c3cccs3)nc2S(=O)(=O)c2ccc(C)cc2)cc1 | -8.61% | 
84 | Cc1oc2ncn(CC(C)C)c(=O)c2c1C(=O)N1CCN(c2ccccc2F)CC1 | -0.942% | 
85 | CCOc1ccc(NC(=O)Cn2c(C)ccc(C#N)c2=O)cc1 | -15.1% | 
86 | C/C(=N\Nc1ccc(Cl)nn1)c1ccccc1O |  | 14.6 µM (active)
87 | Cc1ccccc1NC(=O)Cn1cc(C(=O)c2cccs2)c2ccccc21 | -2.3% | 
88 | COc1cc(C2CC(=O)Oc3cc(OC)c(OC)c(OC)c32)cc(OC)c1OC (configuration not stated) | 0% | 
89 | O=c1oc2ccccc2cc1-c1cn(-c2ccccc2)c(=S)[nH]1 |  | 3.66 µM (active)
90 | CC1CCCN(c2csc3ccc(F)cc3c2=O)C1 (configuration not stated) | 0.746% | 
91 | O=C(Oc1ccc(-c2nc(-c3ccccn3)no2)cc1)c1ccccc1 |  | 7.31 µM (active)
92 | CCOC(=O)C1CCN(C(c2ccc(F)cc2)c2sc3nc(-c4ccco4)nn3c2O)CC1 (configuration not stated) | 1.03% | 
93 | COc1ccc(CNC(=O)c2cc3c(=O)[nH]c4ccc(C)cc4c3s2)c(OC)c1 | 5.62% | 
94 | NC(=O)Nc1ccc(/C=C/c2ccnc3ccccc23)cc1 | -7.08% | 
95 | CCOc1ccc(CCNC(=O)c2cc3c(=O)n(C)c4ccccc4c3n2C)cc1 | 2.46% | 
96 | O=C(CCl)Nc1cccc(CP(=O)(c2ccccc2)c2ccccc2)c1 |  | 13 µM (active)
97 | CCOc1ccccc1N(CC)C(=O)c1cc2ccc3cccnc3c2[nH]1 | -25% | 
